# Measured values as given in PubChem BioAssay (NCATS).
# Results filed as inconclusive are left out. Unmarked numbers belong to inactive results. Unless noted, the call rests on the fitted dose curve; in most records, active means well fitted activation curve with a large enough effect in the main read-out, with a control signal flat (not every such curve was filed as active); inconclusive means small, poorly fitted or top-dose-only effect, or effect the other way, or a change in a side signal; inactive means flat fitted curve, though single readings scatter.
# Molecular target: Mitogen-activated protein kinase 10 (Mus musculus) (UniProt Q61831)
# Test: JNK3 AlphaScreen Assay (AID 530; active means well fitted curve in either direction with a large enough effect, not every such curve was filed as active;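 further: kinase came from lysate of stimulated human HepG2 cells; signal reports phosphorylation of biotinylated GST-cJun 1-79 at Ser73 with 10 µM ATP; on the % scale 0 is the no-effect control and ±100 the full control effect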)
# Details: JNK3 lysate, c-Jun phosphorylation; series mostly up to 57.1 µM; activity change, negative = inhibition: at the top concentration
# Procedure, shortened: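 Phosphorylation of biotinylated GST-cJun(1-79) at Ser73 is measured by AlphaScreen proximity luminescence. Enzyme is JNK3 in HepG2 lysates activated with interleukin-1beta and tumor necrosis factor alpha; ATP is 10 uM final.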
row,Compound,"activity change, negative = inhibition [%]"
1,CC(=O)N1CCC2(CC1)CN(Cc1ccccc1)C2,3.04
2,Cn1cccc1C(=O)N1CCC2(CCN(C(=O)Nc3cccc(F)c3)CC2)CC1,-4.99
3,COCC(=O)N1CCC2(CC1)CCN(C(=O)Nc1ccc(OC)cc1)CC2,-0.127
4,COC(=O)N1CCC[C@@]2(CCN(c3ccncc3)C2)C1,2.31
5,COC(=O)N1CCC2(CCN(C(=O)NC(C)C)CC2)CC1,-15.2
6,O=C(Nc1cccc(F)c1)N1CCC2(CCNCC2)CC1,-0.239
7,O=S(=O)(c1ccccc1)N1CCC2(CCN(C(c3ccccc3)c3ccccc3)CC2)CC1,-9.51
8,CC(C)NC(=O)N1CC[C@@]2(CCCN(C(=O)c3cccn3C)C2)C1,-0.825
9,CS(=O)(=O)N1CCC2(CCN(c3ccccc3)CC2)CC1,2.49
10,CC(C)NC(=O)N1CC[C@@]2(CCCN(C(=O)Oc3ccccc3)C2)C1,2.47
11,COc1ccc(NC(=O)N2CC[C@@]3(CCCNC3)C2)cc1,-6.28
12,O=C(c1ccncc1)N1CCC2(CC1)CN(c1ncccn1)C2,2.96
13,COc1ccc(NC(=O)N2CC3(CCN(C(=O)c4cccn4C)CC3)C2)cc1,-3.26
14,COC(=O)N1CCC2(CC1)CN(C(=O)Nc1ccccc1)C2,2.04
15,COc1ccccc1CN1CC[C@@]2(CCCN(C(=O)c3c(C)noc3C)C2)C1,-0.477
16,CC(=O)N1CCC[C@@]2(CCN(Cc3ccccc3)C2)C1,6.31
17,O=C(c1csnn1)N1CCC2(CCCN(Cc3cc(C(F)(F)F)cc(C(F)(F)F)c3)C2)CC1,-2.3
18,CS(=O)(=O)N1CCC2(CC1)CN(C(=O)Nc1ccccc1)C2,-2.24
19,O=C(Nc1cccc(F)c1)N1CCC2(CC1)CCN(C(=O)c1csnn1)CC2,-6.74
20,COCC(=O)N1CCC2(CCCN(C(=O)Nc3cccc(F)c3)C2)CC1,-0.0746

row,Compound,"activity change, negative = inhibition [%]"
1,COc1ccc(NC(=O)N2CCC3(CC2)CCN(C(=O)c2cnccn2)CC3)cc1,-18.4
2,O=C(Nc1ccccc1)N1CCC2(CC1)CCN(C(=O)c1csnn1)CC2,-3.26
3,COC(=O)N1CCC[C@@]2(CCN(C(=O)Nc3ccccc3)C2)C1,5
4,COc1ccc(C(=O)N2CCC3(CCCN(Cc4ccncc4)C3)CC2)cc1,-1.71
5,O=C(c1cc(C(F)(F)F)cc(C(F)(F)F)c1)N1CCC[C@@]2(CCN(Cc3ccncc3)C2)C1,0.428
6,COc1ccc(NC(=O)N2CC3(CCN(C(=O)c4c(C)noc4C)CC3)C2)cc1,-4.3
7,O=C(Nc1ccccc1)N1CCC2(CC1)CCN(C(=O)c1cnccn1)CC2,0.48
8,COC(=O)N1CCC2(CC1)CN(c1cccc(-c3ccccc3)c1)C2,0.159
9,COCC(=O)N1CCC[C@@]2(CCN(c3ncccn3)C2)C1,-6.96
10,O=C(Nc1cccc(F)c1)N1CC2(CCN(C(=O)c3csnn3)CC2)C1,2.34
11,COCC(=O)N1CCC2(CC1)CN(C(=O)Nc1cccc(C#N)c1)C2,5.71
12,CC(C)NC(=O)N1CCC2(CC1)CCN(S(C)(=O)=O)CC2,-0.729
13,O=C(c1csnn1)N1CCC2(CC1)CN(c1ccncc1)C2,1.26
14,COCC(=O)N1CCC2(CC1)CCN(C(=O)Nc1cccc(F)c1)CC2,-1.53
15,O=C(c1cnccn1)N1CCC2(CCN(Cc3nccs3)CC2)CC1,2.8
16,CC(=O)N1CCC2(CC1)CN(c1ccncc1)C2,3.37
17,CS(=O)(=O)N1CCC2(CCN(C(=O)Nc3cccc(F)c3)CC2)CC1,2.74
18,O=C(Nc1ccccc1)N1CC[C@@]2(CCCN(C(=O)c3ccco3)C2)C1,6.03
19,CS(=O)(=O)N1CCC[C@@]2(CCN(C(=O)Nc3ccccc3)C2)C1,6.25
20,Cc1noc(C)c1C(=O)N1CCC[C@@]2(CCN(C(=O)NC(C)C)C2)C1,-2.23

# Molecular target: 3',5'-cyclic-AMP phosphodiesterase 4B (Homo sapiens) (UniProt Q07343)
# Test: qHTS Assay for Inhibitors of PDE-IV (AID 607); further: % of control where 0% means no effect
# Details: HEK293 ACTOne CNG channel cells, membrane potential fluorescence; series mostly up to 22.9 µM; activation (PDE inhibition): at the top concentration
# Procedure, shortened: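 Cell-based read-out of cAMP via a modified cyclic nucleotide-gated channel and membrane potential dye (535/590 nm) in HEK293 cells expressing PDE4 endogenously. Compounds tested up to 22.9 uM final; 100 uM RO 20-1724 reference.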
# Chain of 3',5'-cyclic-AMP phosphodiesterase 4B (Homo sapiens) (Q07343 whole entry, looked up): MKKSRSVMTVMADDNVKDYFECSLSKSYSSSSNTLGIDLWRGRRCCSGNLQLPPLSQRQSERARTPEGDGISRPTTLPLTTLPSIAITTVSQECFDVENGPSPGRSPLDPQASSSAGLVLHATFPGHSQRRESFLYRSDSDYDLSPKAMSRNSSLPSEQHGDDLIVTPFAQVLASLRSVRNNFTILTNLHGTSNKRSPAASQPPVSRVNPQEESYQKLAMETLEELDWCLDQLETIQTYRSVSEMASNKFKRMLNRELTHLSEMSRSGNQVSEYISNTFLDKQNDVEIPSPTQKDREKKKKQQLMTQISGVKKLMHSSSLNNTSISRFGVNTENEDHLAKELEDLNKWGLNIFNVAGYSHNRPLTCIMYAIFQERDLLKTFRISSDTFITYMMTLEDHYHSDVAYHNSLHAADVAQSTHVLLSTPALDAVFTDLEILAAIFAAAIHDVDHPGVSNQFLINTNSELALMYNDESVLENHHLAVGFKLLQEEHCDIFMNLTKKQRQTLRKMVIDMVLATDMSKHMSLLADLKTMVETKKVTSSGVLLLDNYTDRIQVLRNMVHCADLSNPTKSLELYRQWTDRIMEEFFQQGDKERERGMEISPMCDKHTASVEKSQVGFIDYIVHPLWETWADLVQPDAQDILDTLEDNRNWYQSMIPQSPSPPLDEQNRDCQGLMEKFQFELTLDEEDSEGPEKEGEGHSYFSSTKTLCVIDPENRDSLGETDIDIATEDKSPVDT
row,Compound,activation (PDE inhibition) [%]
1,CC(=O)N1CCC2(CC1)CN(Cc1ccccc1)C2,-4.37
2,Cn1cccc1C(=O)N1CCC2(CCN(C(=O)Nc3cccc(F)c3)CC2)CC1,3.8
3,COCC(=O)N1CCC2(CC1)CCN(C(=O)Nc1ccc(OC)cc1)CC2,11
4,COC(=O)N1CCC[C@@]2(CCN(c3ccncc3)C2)C1,-3.43
5,COC(=O)N1CCC2(CCN(C(=O)NC(C)C)CC2)CC1,-1.97
6,O=C(Nc1cccc(F)c1)N1CCC2(CCNCC2)CC1,4.59
7,O=S(=O)(c1ccccc1)N1CCC2(CCN(C(c3ccccc3)c3ccccc3)CC2)CC1,15.3
8,CC(C)NC(=O)N1CC[C@@]2(CCCN(C(=O)c3cccn3C)C2)C1,0.0125
9,CS(=O)(=O)N1CCC2(CCN(c3ccccc3)CC2)CC1,-7.97
10,CC(C)NC(=O)N1CC[C@@]2(CCCN(C(=O)Oc3ccccc3)C2)C1,-4.68
11,COc1ccc(NC(=O)N2CC[C@@]3(CCCNC3)C2)cc1,9.86
12,O=C(c1ccncc1)N1CCC2(CC1)CN(c1ncccn1)C2,-11.7
13,COc1ccc(NC(=O)N2CC3(CCN(C(=O)c4cccn4C)CC3)C2)cc1,-5.61
14,COC(=O)N1CCC2(CC1)CN(C(=O)Nc1ccccc1)C2,-2.67
15,COc1ccccc1CN1CC[C@@]2(CCCN(C(=O)c3c(C)noc3C)C2)C1,-4.53
16,CC(=O)N1CCC[C@@]2(CCN(Cc3ccccc3)C2)C1,-2.06
17,O=C(c1csnn1)N1CCC2(CCCN(Cc3cc(C(F)(F)F)cc(C(F)(F)F)c3)C2)CC1,-4.71
18,CS(=O)(=O)N1CCC2(CC1)CN(C(=O)Nc1ccccc1)C2,-1.85
19,O=C(Nc1cccc(F)c1)N1CCC2(CC1)CCN(C(=O)c1csnn1)CC2,-2.12
20,COCC(=O)N1CCC2(CCCN(C(=O)Nc3cccc(F)c3)C2)CC1,3.72

row,Compound,activation (PDE inhibition) [%]
1,COc1ccc(NC(=O)N2CCC3(CC2)CCN(C(=O)c2cnccn2)CC3)cc1,5.44
2,O=C(Nc1ccccc1)N1CCC2(CC1)CCN(C(=O)c1csnn1)CC2,16.1
3,COC(=O)N1CCC[C@@]2(CCN(C(=O)Nc3ccccc3)C2)C1,4.67
4,COc1ccc(C(=O)N2CCC3(CCCN(Cc4ccncc4)C3)CC2)cc1,10.2
5,O=C(c1cc(C(F)(F)F)cc(C(F)(F)F)c1)N1CCC[C@@]2(CCN(Cc3ccncc3)C2)C1,3.78
6,COc1ccc(NC(=O)N2CC3(CCN(C(=O)c4c(C)noc4C)CC3)C2)cc1,-3.04
7,O=C(Nc1ccccc1)N1CCC2(CC1)CCN(C(=O)c1cnccn1)CC2,8.83
8,COC(=O)N1CCC2(CC1)CN(c1cccc(-c3ccccc3)c1)C2,-8.69
9,COCC(=O)N1CCC[C@@]2(CCN(c3ncccn3)C2)C1,26.4
10,O=C(Nc1cccc(F)c1)N1CC2(CCN(C(=O)c3csnn3)CC2)C1,-8.72
11,COCC(=O)N1CCC2(CC1)CN(C(=O)Nc1cccc(C#N)c1)C2,-4.49
12,CC(C)NC(=O)N1CCC2(CC1)CCN(S(C)(=O)=O)CC2,3.26
13,O=C(c1csnn1)N1CCC2(CC1)CN(c1ccncc1)C2,9.2
14,COCC(=O)N1CCC2(CC1)CCN(C(=O)Nc1cccc(F)c1)CC2,2.6
15,O=C(c1cnccn1)N1CCC2(CCN(Cc3nccs3)CC2)CC1,3.56
16,CC(=O)N1CCC2(CC1)CN(c1ccncc1)C2,-7.49
17,CS(=O)(=O)N1CCC2(CCN(C(=O)Nc3cccc(F)c3)CC2)CC1,11
18,O=C(Nc1ccccc1)N1CC[C@@]2(CCCN(C(=O)c3ccco3)C2)C1,7.18
19,CS(=O)(=O)N1CCC[C@@]2(CCN(C(=O)Nc3ccccc3)C2)C1,8.39
20,Cc1noc(C)c1C(=O)N1CCC[C@@]2(CCN(C(=O)NC(C)C)C2)C1,8.06
